From PubChem BioAssay (Tox21)
Results filed as inconclusive are left out. Active and inactive are the calls of the source. Unless noted, calls come from the whole dose curve; as a rule, active = well fitted curve in the direction sought with a large enough effect in the repeat runs; inconclusive = weak or mixed curves; inactive = no such curve, though single readings can be large; an effect the other way counts as inactive or inconclusive.

How the values were obtained:
[1] = A CellTox Green Cytotoxicity Assay to monitor cytotoxicity in HepG2 cells - 8 hour (AID 1224890); note: nearly all actives have a fitted effect of over 45% in size
Method in brief: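 Nonlytic assay: viable cells exclude the dye, so fluorescence scales with cell death. HepG2 at 600 cells/well, compounds added after 5 h, signal read across 40 h.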

[2] = qHTS assay to identify small molecule antagonists of the estrogen receptor alpha (ER-alpha) signaling pathway using the BG1 cell line in the presence of 0.1 nM 17-beta-estradiol - cell viability counter screen (AID 1259241); note: nearly all actives have a fitted effect of over 40% in size
Method in brief: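 Estradiol-stimulated (0.1 nM) VM7Luc4E2 cells exposed to compounds 22 hr; viability measured by fluorescence of cleaved CellTiter-Fluor substrate after 30 min.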

[3] = qHTS assay to identify small molecule antagonists of the androgen receptor (AR) signaling pathway using the MDA cell line in the presence of 0.5 nM R1881 - cell viability counter screen (AID 1259242); note: nearly all actives have a fitted effect of over 45% in size
Method in brief: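 R1881 at 0.5 nM final stimulated MDA-kb2 cells during 16 hr compound treatment at 37C. Cytotoxicity read: CellTiter-Fluor fluorescence after 30 min.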

[4] = molecular target: Estrogen receptor (Homo sapiens) (UniProt P03372); test: qHTS assay to identify small molecule antagonists of the estrogen receptor alpha (ER-alpha) signaling pathway using the BG1 cell line in the presence of 0.1 nM 17-beta-estradiol (AID 1259244); note: nearly all actives have a fitted effect of over 50% in size
Method in brief: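 VM7Luc4E2; 4xERE-luciferase; 0.1 nM E2 final; 22 h co-incubation, 37C; ONE-Glo luminescence after 30 min at room temperature.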

[5] = qHTS assay to identify small molecule HDAC inhibitors (AID 1259364);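 note: wild-type HCT-116 cells with endogenous class I/II HDAC activity; top concentration of the series differs between compounds; nearly all actives have a fitted effect of over 45% in size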
Method in brief: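 Relative class I and II HDAC activity is taken from the luminogenic signal in HCT-116 cells, with compound exposure 2 hr and reagent development 30 min at room temperature.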

[6] = qHTS assay to identify small molecule HDAC inhibitors - cell viability counter screen (AID 1259365); note: series mostly up to about 92 µM; nearly all actives have a fitted effect of over 50% in size
Method in brief: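 After overnight seeding at 1,500 cells per well, wild-type HCT-116 cultures took up compounds in DMSO for 2hr at 37 C. Viable cell content came from luminescence with CellTiter-Glo.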

[7] = qHTS assay to identify small molecule agonists of the sonic hedgehog signaling (Shh) pathway - cell viability counter screen (AID 1259366); note: nearly all actives have a fitted effect of over 50% in size
Method in brief: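 Same-well cytotoxicity read. Gli1-Luc reporter 3T3 cells; compounds 24hr, 37C/5% CO2; CellTiter-Fluor fluorescence.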

[8] = qHTS assay to identify small molecule antagonists of the sonic hedgehog signaling (Shh) pathway - cell viability counter screen (AID 1259367); note: nearly all actives have a fitted effect of over 55% in size
Method in brief: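 Seed 3T3 Gli1-Luc cells at 2,000 per well; incubate 4 hr; add compound in DMSO, then conditioned medium; incubate at 37C with 5% CO2; add CellTiter-Fluor after 23 hr; read fluorescence 1 hr later.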

[9] = qHTS assay to identify small molecule agonists of the sonic hedgehog signaling (Shh) pathway (AID 1259368; calls by dose curve;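 note: NIH/3T3-derived 3T3Gli1-Luc cells carrying a stable Gli1-driven firefly luciferase reporter; series mostly up to about 92 µM; nearly all actives have a fitted effect of over 15% in size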)
Method in brief: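 Mouse fibroblast (NIH/3T3) reporter cells with stably integrated Gli1-Luc were treated 24 hr with compound; firefly luciferase luminescence served as the read-out.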

[10] = qHTS assay to identify small molecule antagonists of the sonic hedgehog signaling (Shh) pathway (AID 1259369; calls by dose curve; note: nearly all actives have a fitted effect of over 45% in size)
Method in brief: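 Conditioned medium drives Shh signalling in 3T3Gli1-Luc cells; compounds in DMSO co-applied, 24hr at 37 C, then luciferase luminescence.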

[11] = qHTS assay to identify small molecule agonists of the androgen receptor (AR) signaling pathway in the presence of an antagonist - cell viability counter screen (AID 1259379);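 note: MDA-kb2 human breast cancer cells carrying an MMTV luciferase reporter; series mostly up to about 92 µM; nearly all actives have a fitted effect of over 25% in size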
Method in brief: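 A CellTiter-Fluor read-out measured viability of MDA-kb2 reporter cells (MMTV promoter with AR and GR response elements). Treatment: nilutamide 3.0uM final with compounds at 15 concentrations, 16 hr, 37C, 0% CO2.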

[12] = qHTS assay to identify small molecule agonists of the estrogen receptor beta (ER-beta) signaling pathway - cell viability counter screen (AID 1259380); note: nearly all actives have a fitted effect of over 30% in size
Method in brief: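 Cells used were ER-beta-UAS-bla HEK293T in medium with 2% charcoal-stripped FBS. They were treated for 16 hr at 37C. Viability came from CellTiter-Glo luminescence.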

[13] = qHTS assay to identify small molecule antagonists of the estrogen receptor beta (ER-beta) signaling pathway - cell viability counter screen (AID 1259382); note: series mostly up to about 92 µM; nearly all actives have a fitted effect of over 55% in size
Method in brief: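 Agonist-stimulated (1nM E2) ER-beta-UAS-bla HEK293T cells are incubated with library compounds for 16 hr at 37C. Cell viability is then assessed in the reporter-assay wells by adding CellTiter-Glo and reading luminescence after 30 min.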

[14] = molecular target: Estrogen receptor (Homo sapiens) (UniProt P03372); test: qHTS assay to identify small molecule agonists of the estrogen receptor alpha (ER-alpha) signaling pathway in the presence of an antagonist (AID 1259383; calls by dose curve; note: top concentration of the series differs between compounds; nearly all actives have a fitted effect of over 15% in size)
Method in brief: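 Using VM7Luc4E2 cells seeded 24hr before treatment, antagonist ICI-182,780 (10.0nM final) was added, followed by compounds at 15 concentrations. Plates incubated 22hr; ONE-Glo luminescence quantified reporter activity.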

[15] = qHTS assay to identify small molecule agonists or antagonists of the thyroid stimulating hormone receptor (TSHR) signaling pathway - wild type cell line counter screen (AID 1259384; calls by dose curve)
Method in brief: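 Wild-type Hek293 cells, 800/well, 18 h at 37C, then compound with Ro20-1724 for 30 min RT. cAMP by HTRF (cAMP-d2/anti-cAMP cryptate), 1 h RT, fluorescence read. 15 concentrations, triplicates.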

[16] = qHTS assay to identify small molecule phospholipidosis (PLD) inducers (AID 1259344; active = well fitted curve in the direction sought with a large enough effect; an effect the other way counts as inactive or inconclusive)
Method in brief: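 Quantitative HTS in HepG2: compound plus LipidTOX Red dye for 24 h, paraformaldehyde fixation with Hoechst 33342, widefield high-content imaging; amiodarone as positive and DMSO as negative control.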

[17] = molecular target: Estrogen receptor beta (Homo sapiens) (UniProt Q92731); test: qHTS assay to identify small molecule agonists of the estrogen receptor beta (ER-beta) signaling pathway (AID 1259377; active = well fitted activation curve with a large enough effect in the signal ratio in the repeat runs, not every such curve was filed as active; the % refers to the signal ratio)
Method in brief: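 Read-out: beta-lactamase FRET fluorescence. Cell line: ER-beta-UAS-bla HEK293T in 2% charcoal-stripped FBS. Exposure: 16 hr at 37C. Substrate step: 2 h at room temperature.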

[18] = molecular target: Estrogen receptor beta (Homo sapiens) (UniProt Q92731); test: qHTS assay to identify small molecule antagonists of the estrogen receptor beta (ER-beta) signaling pathway (AID 1259378; active = well fitted inhibition curve with a large enough effect in the signal ratio in the repeat runs, not every such curve was filed as active; the % refers to the signal ratio)
Method in brief: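 ER-beta-UAS-bla HEK293T cells in 2% charcoal-stripped FBS medium treated with compound plus 1nM final 17-beta-estradiol for 16 hr at 37C. Beta-lactamase reporter read by FRET substrate fluorescence after 2 hours at room temperature.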

Measured: Potency

Estrogen receptor beta (Homo sapiens), sequence (Q92731 whole entry, looked up): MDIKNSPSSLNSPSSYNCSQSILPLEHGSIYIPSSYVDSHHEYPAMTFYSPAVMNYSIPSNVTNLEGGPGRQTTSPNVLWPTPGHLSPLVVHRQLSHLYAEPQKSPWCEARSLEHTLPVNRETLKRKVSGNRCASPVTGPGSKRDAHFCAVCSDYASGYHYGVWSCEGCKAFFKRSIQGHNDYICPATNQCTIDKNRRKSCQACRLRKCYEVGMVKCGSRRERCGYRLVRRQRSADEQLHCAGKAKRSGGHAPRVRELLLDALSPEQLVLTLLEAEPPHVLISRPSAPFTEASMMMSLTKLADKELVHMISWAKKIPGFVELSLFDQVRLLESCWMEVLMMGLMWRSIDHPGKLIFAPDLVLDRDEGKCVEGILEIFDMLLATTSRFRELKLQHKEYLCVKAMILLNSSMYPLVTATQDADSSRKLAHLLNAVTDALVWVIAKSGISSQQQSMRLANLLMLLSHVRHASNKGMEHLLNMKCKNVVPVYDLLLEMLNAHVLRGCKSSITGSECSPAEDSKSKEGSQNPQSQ
Estrogen receptor (Homo sapiens), sequence (P03372 whole entry, looked up): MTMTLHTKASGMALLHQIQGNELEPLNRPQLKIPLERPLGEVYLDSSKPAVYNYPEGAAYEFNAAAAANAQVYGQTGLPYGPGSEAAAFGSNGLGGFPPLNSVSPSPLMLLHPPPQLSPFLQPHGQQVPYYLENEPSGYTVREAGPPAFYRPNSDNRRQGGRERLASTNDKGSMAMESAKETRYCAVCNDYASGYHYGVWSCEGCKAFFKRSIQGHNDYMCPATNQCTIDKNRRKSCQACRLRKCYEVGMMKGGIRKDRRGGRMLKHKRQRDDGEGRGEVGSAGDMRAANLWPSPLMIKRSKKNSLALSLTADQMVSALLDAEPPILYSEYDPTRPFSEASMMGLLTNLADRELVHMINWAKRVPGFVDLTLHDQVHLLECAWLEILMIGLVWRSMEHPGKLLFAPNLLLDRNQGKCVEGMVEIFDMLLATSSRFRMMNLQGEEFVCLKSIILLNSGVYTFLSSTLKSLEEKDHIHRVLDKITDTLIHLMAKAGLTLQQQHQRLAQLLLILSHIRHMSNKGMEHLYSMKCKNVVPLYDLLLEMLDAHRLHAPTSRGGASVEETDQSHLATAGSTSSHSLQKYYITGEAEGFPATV

CC(=O)OCCC(C)CC(C)(C)C (configuration not stated)
not listed: [16] | [17] | [18]
inactive: all other assays above

C=CC(=O)O
not listed: [7] | [13]
inactive: all other assays above

Cc1cccc2sc(N)nc12
not listed: [13] | [16] | [17]
inactive: all other assays above

C=CC(=O)NC(C)C
not listed: [16] | [17] | [18]
inactive: all other assays above

CC(=O)C(=O)CC(C)C
not listed: [16] | [17] | [18]
inactive: all other assays above

COc1cc(S(=O)(=O)Nc2ccccc2)c(OC)cc1N
not listed: [12] | [16]
inactive: all other assays above

COC(C)(C)OC
not listed: [16] | [17] | [18]
inactive: all other assays above

FC(F)(F)C(F)(F)C(F)(F)C(F)(F)CCI
not listed: [16] | [17] | [18]
inactive: all other assays above
